According to PubChem BioAssay (Tox21):
Where “and” joins values, the source holds several entries; their conditions need not be identical. Equal values may be shown once. Inconclusive results are not listed. Some structures have more than one record in an assay (separate samples or runs), and their calls can disagree. Calls of active or inactive are those of the source. Unless noted, calls come from the whole dose curve; as a rule, active = well fitted curve in the direction sought with a large enough effect in the repeat runs; inconclusive = weak or mixed curves; inactive = no such curve, though single readings can be large; an effect the other way counts as inactive or inconclusive.

Key:
[1] = qHTS assay to identify small molecule agonists of the RXR signaling pathway - cell viability counter screen (AID 1159529); note: nearly all actives have a fitted effect of over 50% in size
Procedure, shortened: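 Cell viability is measured by CellTiter-Glo luminescence, 30 min at room temperature, in wells already read for beta-lactamase. Engineered HEK 293T cells (RXR-alpha-UAS-bla) are dosed 16 hr at 37 C. Tetraoctyl ammonium bromide serves as positive control.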

[2] = qHTS assay to identify small molecule antagonists of the retinoid acid receptor (RAR) signaling pathway - cell viability counter screen (AID 1159551); note: nearly all actives have a fitted effect of over 35% in size
Procedure, shortened: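 Seed C3RL4 cells; next day add compound, then retinol to 1 uM final; incubate 6 h at 37 C; add CellTiter-Glo; read luminescence after 30 min at RT.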

[3] = qHTS assay to identify small molecule antagonists of the estrogen related receptor (ERR) signaling pathway - cell viability counter screen (AID 1224818);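 note: viability measured after 17.5 h of compound exposure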
Procedure, shortened: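 In the same ERR cell assay, compound-treated wells (17.5 h, 37 C) were multiplexed with a fluorogenic viability reagent, CellTiter-Fluor, read after 30 min to flag cytotoxic substances.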

[4] = qHTS assay to identify small molecule antagonists of the estrogen related receptor (ERR) signaling pathway (AID 1224819;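 note: luminescence from an ERR-driven luciferase reporter measured with One-Glo reagent; nearly all actives have a fitted effect of over 50% in size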)
Procedure, shortened: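 qHTS in ERR cells, 2,000/well, 1536 format. Cpd (DMSO) added after 6 h settle, 18 h 37 C. One-Glo luminescence, 30 min RT.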

[5] = qHTS assay to identify small molecule agonists of the estrogen related receptor (ERR) signaling pathway (AID 1224820)
Procedure, shortened: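 ERR reporter cell line (from NTP), 2,000 cells/well, incubated 6 h before compound addition, then 18 h at 37 C. Luminescence measured 30 min after One-Glo reagent at room temperature.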

[6] = tested on: estrogen-related receptor alpha (ERRalpha) with PGC-1alpha coactivator, human; assay: qHTS assay to identify small molecule antagonists of the estrogen related receptor signaling pathway with the pleiotropic PPARgamma coactivator (PGC) (AID 1224821; calls by dose curve;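 note: lower luminescence signal means antagonism of PGC/ERR signalling; nearly all actives have a fitted effect of over 50% in size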)
Procedure, shortened: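 PGC/ERR reporter cell line, plated 6 h before compound addition, then exposed 18 h at 37 °C. Luciferase activity read by luminescence 30 min after One-Glo addition; decrease indicates antagonism.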

[7] = qHTS assay to identify small molecule agonists of the estrogen related receptor signaling pathway with the pleiotropic PPARgamma coactivator (PGC) (AID 1224823)
Procedure, shortened: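 PGC/ERR reporter cells seeded 6 h, then exposed to compounds (23 nL in DMSO) for 18 h at 37 C. One-Glo luciferase luminescence read after 30 min at room temperature.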

[8] = qHTS assay to identify small molecule antagonists of the estrogen related receptor (ERR) signaling pathway from Tox21 library - cell viability counter screen (AID 1224834); note: nearly all actives have a fitted effect of over 30% in size
Procedure, shortened: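 CellTiter-Fluor fluorescence measured; ERR cells; 17.5 h compound incubation at 37 C; 30 min reagent step.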

[9] = biological target: Luciferin 4-monooxygenase (Photinus pyralis) (UniProt P08659); assay: qHTS assay to identify small molecule inhibitors of firefly luciferase (AID 1224835); note: nearly all actives have a fitted effect of over 25% in size; note: potency is the fitted concentration of half-maximal effect
Sequence of Luciferin 4-monooxygenase (Photinus pyralis) (P08659 whole entry, looked up): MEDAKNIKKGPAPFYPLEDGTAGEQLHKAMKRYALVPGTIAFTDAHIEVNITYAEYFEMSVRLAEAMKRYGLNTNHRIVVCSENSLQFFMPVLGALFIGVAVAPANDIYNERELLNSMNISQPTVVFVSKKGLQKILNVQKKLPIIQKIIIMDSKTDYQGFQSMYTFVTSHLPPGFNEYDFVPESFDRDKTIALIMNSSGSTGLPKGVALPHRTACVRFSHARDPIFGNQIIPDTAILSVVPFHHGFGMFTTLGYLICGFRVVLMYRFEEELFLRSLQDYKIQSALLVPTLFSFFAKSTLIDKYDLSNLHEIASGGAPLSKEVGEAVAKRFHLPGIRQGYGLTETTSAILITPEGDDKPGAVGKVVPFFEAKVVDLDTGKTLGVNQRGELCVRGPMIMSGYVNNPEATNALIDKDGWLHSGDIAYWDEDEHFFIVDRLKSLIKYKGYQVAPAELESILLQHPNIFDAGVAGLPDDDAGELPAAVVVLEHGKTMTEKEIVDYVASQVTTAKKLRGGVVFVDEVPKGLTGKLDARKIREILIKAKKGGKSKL
Procedure, shortened: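 Biochemical qHTS: compounds run as interplate titrations against purified firefly enzyme, with D-luciferin and ATP each at its KM concentration. Light output recorded by CCD imaging.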

[10] = qHTS assay to identify small molecule agonists of the constitutive androstane receptor (CAR) signaling pathway - cell viability counter screen (AID 1224836); note: nearly all actives have a fitted effect of over 45% in size; note: potency is the fitted concentration of half-maximal effect
Procedure, shortened: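 Counter screen multiplexed with the CAR reporter readout: HepG2 cells co-transfected with hCAR and the CYP2B6-2.2kb construct receive a 15-concentration compound series and 0.75 uM PK11195 (final), then CellTiter-Fluor fluorescence is read after 23 h.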

[11] = qHTS assay to identify small molecule antagonists of the constitutive androstane receptor (CAR) signaling pathway - cell viability counter screen (AID 1224837); note: nearly all actives have a fitted effect of over 45% in size; note: potency is the fitted concentration of half-maximal effect
Procedure, shortened: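 Using CellTiter-Fluor, viability is scored in HepG2 cells stably carrying hCAR and a 2.2kb CYP2B6 reporter after 23 hr compound exposure across 15 concentrations, with CITCO present at 50 nM.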

[12] = qHTS assay to identify small molecule antagonists of the estrogen related receptor signaling pathway with the pleiotropic PPARgamma coactivator (PGC) from Tox21 10K library - cell viability counter screen (AID 1224840; active = well fitted cell-killing curve with a large enough effect in the repeat runs, not every such curve was filed as active; note: nearly all actives have a fitted effect of over 40% in size)
Procedure, shortened: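 Here the PGC/ERR cells serve as a cytotoxicity control: they are exposed to compounds for 17.5 hours at 37 C, and live-cell signal is quantified using CellTiter-Fluor fluorescence.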

[13] = qHTS assay to identify small molecule antagonists of the estrogen related receptor signaling pathway with the pleiotropic PPARgamma coactivator (PGC) from Tox21 10K library (AID 1224841; call rule not given here; note: actives are mostly falling curves and most rising ones were filed inactive; nearly all actives have a fitted effect of over 50% in size; note: potency is the fitted concentration of half-maximal effect)
Procedure, shortened: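 Each well held 2,000 PGC/ERR cells, pre-incubated six hours (37 C, 5% CO2). Test substances in DMSO were added by pin tool and left for 18 h at 37 C before luciferase detection by One-Glo.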

[14] = qHTS assay to identify small molecule agonists of the estrogen related receptor signaling pathway with the pleiotropic PPARgamma coactivator (PGC) from Tox21 10K library (AID 1224842); note: nearly all actives have a fitted effect of over 15% in size
Procedure, shortened: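 PGC/ERR reporter cell line, 2,000 cells per well, incubated 6 h at 37 C before 23 nL compound in DMSO was added. After 18 h at 37 C, One-Glo luminescence read following 30 min at room temperature.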

[15] = biological target: Thyrotropin receptor (Homo sapiens) (UniProt P16473); assay: qHTS assay to identify small molecule agonists of the thyroid stimulating hormone receptor (TSHR) signaling pathway (AID 1224843; calls by dose curve; note: nearly all actives have a fitted effect of over 45% in size)
Sequence of Thyrotropin receptor (Homo sapiens) (P16473 whole entry, looked up): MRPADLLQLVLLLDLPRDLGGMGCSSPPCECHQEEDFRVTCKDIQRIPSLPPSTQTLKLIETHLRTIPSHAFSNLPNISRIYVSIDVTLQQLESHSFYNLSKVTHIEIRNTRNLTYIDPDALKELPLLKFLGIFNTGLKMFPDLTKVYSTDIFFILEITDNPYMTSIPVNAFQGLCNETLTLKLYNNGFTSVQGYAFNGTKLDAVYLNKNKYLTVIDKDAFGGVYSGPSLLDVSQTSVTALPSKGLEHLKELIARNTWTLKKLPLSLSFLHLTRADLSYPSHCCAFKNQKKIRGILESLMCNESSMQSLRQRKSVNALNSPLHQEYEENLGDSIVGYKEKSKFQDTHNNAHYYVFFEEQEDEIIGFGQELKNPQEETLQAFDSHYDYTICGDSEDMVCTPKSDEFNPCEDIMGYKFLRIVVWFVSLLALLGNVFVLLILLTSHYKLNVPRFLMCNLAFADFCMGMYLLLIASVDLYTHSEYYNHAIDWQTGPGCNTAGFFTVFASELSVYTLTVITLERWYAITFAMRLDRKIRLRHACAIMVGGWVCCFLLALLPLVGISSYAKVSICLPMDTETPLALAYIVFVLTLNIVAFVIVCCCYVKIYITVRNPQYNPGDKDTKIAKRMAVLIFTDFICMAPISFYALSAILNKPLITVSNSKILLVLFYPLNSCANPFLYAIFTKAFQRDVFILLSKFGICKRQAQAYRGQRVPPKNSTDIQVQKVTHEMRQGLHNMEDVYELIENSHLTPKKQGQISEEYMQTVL
Procedure, shortened: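 TSHR-HEK293 cells in agonist mode, 30 min room-temperature step, then cAMP measured by competitive HTRF (cAMP-d2 with anti-cAMP cryptate) after 1 h at room temperature. Tested at 15 concentrations in triplicate.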

[16] = qHTS assay to identify small molecule agonists of the hypoxia (HIF-1) signaling pathway - cell viability counter screen (AID 1224844; calls by dose curve; note: nearly all actives have a fitted effect of over 50% in size; note: potency is the fitted concentration of half-maximal effect)
Procedure, shortened: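 Multiplexed with the HRE beta-lactamase assay, this viability read used CellTiter-Glo luminescence (30 min, RT) on HRE-bla ME-180 cells treated 17 hrs with compounds in 0.5% dialyzed FBS medium.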

[17] = qHTS assay to identify small molecule antagonists of the retinoic acid receptor (RAR) signaling pathway (AID 1159552; note: nearly all actives have a fitted effect of over 50% in size)
Procedure, shortened: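 Quantitative HTS in C3RL4 RARE-luciferase reporter cells. Compounds were added with 1 uM (final) retinol; luminescence was read after 6 hr.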

[18] = qHTS assay to identify small molecule agonists of the retinoic acid receptor (RAR) signaling pathway (AID 1159553); conditions: C3RL4 RARE luciferase reporter, agonist, 6 h; activation: at 73.3 µM (top of the series) unless noted; note: potency is the fitted concentration of half-maximal effect
Procedure, shortened: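 Activation of retinol signaling was monitored via a RARE luciferase reporter in C3RL4 cells. After 6 hr compound treatment at 37 C, detection reagent was added for 30 min at room temperature before luminescence reading.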

[19] = biological target: Nuclear receptor subfamily 1 group I member 3 (Homo sapiens) (UniProt Q14994); assay: qHTS assay to identify small molecule antagonists of the constitutive androstane receptor (CAR) signaling pathway (AID 1224838);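 note: HepG2 cells stably expressing hCAR with CYP2B6 luciferase reporter stimulated by CITCO; nearly all actives have a fitted effect of over 40% in size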; note: potency is the fitted concentration of half-maximal effect
Sequence of Nuclear receptor subfamily 1 group I member 3 (Homo sapiens) (Q14994 whole entry, looked up): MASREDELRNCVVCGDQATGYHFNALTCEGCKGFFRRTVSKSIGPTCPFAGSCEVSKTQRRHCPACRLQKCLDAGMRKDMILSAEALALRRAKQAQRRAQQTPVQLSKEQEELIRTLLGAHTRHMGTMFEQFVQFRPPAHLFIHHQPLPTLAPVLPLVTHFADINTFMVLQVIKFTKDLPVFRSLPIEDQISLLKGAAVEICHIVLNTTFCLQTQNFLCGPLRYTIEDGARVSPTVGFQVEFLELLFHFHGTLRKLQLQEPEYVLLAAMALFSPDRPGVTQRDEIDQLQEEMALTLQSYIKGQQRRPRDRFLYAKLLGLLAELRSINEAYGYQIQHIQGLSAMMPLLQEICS
Procedure, shortened: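 Reporter luminescence was quantified after 24 h exposure of hCAR/CYP2B6-2.2kb double-stable HepG2 cells to compounds at 15 concentrations in the presence of 50 nM CITCO final.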

[20] = biological target: Nuclear receptor subfamily 1 group I member 3 (Homo sapiens) (UniProt Q14994); assay: qHTS assay to identify small molecule agonists of the constitutive androstane receptor (CAR) signaling pathway (AID 1224839); note: nearly all actives have a fitted effect of over 15% in size; note: potency is the fitted concentration of half-maximal effect
Procedure, shortened: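 A 15-concentration quantitative screen uses HepG2 cells co-transfected stably with human CAR and CYP2B6-2.2kb reporter. Treatment lasts 24 h with 0.75 uM PK11195 final present; ONE-Glo luminescence is the signal.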

Measured: Potency

C[C@]12C=CC(=O)C=C1CC[C@H]1[C@@H]3C[C@@H](O)[C@](O)(C(=O)CO)[C@@]3(C)C[C@H](O)[C@@]12F
not listed: [17] | [18] | [19] | [20]
inactive: all other assays above

C=CC(=O)OCCCC
not listed: [3] | [4] | [5] | [6] | [7] | [8] | [20]
inactive: all other assays above

C1COCCN1
inactive: [1] | [2] | [17] | [18] | [9] | [10] | [11] | [19] | [12] | [15] | [16]

Nc1ccc2c(O)cc(S(=O)(=O)O)cc2c1
inactive: [1] | [2] | [17] | [20] | [14] | [15]
active: [9] 63.4 µM and 44.8 µM | [10] 21.7 µM | [11] 19.4 µM and 68.6 µM | [19] 3.86 µM and 686 nM | [13] 15.4 µM

O=C(O)CCCCCCCCCCCC(=O)O
60.1 µM (active) and inactive: [13]
inactive: [1] | [2] | [17] | [8] | [9] | [10] | [11] | [12] | [14] | [15]
48.2 µM (active) and inactive: [16]

O=C(O)COCCN1CCN(C(c2ccccc2)c2ccc(Cl)cc2)CC1 (stereo not given)
inactive: [1] | [2] | [3] | [8] | [9] | [10] | [11] | [19] | [12] | [15] | [16]

COc1ccc2nc(N)sc2c1
inactive: [1] | [2] | [17] | [10] | [11] | [19] | [12] | [15] | [16]
active: [18] 19.3 µM | [9] 35.6 µM and 31.7 µM

c1ccc2c(c1)ccc1ncccc12
active: [9] 62.8 µM and 35.6 µM | [20] 54.1 µM and 48.6 µM
not listed: [3] | [4] | [5] | [6] | [7] | [8] | [18]
inactive: all other assays above

OC[C@H]1O[C@@H]2O[C@H]3[C@H](O)[C@@H](O)[C@@H](O[C@H]4[C@H](O)[C@@H](O)[C@@H](O[C@H]5[C@H](O)[C@@H](O)[C@@H](O[C@H]6[C@H](O)[C@@H](O)[C@@H](O[C@H]7[C@H](O)[C@@H](O)[C@@H](O[C@H]1[C@H](O)[C@H]2O)O[C@@H]7CO)O[C@@H]6CO)O[C@@H]5CO)O[C@@H]4CO)O[C@@H]3CO
not listed: [3] | [4] | [5] | [6] | [7] | [13] | [14] | [18]
inactive: all other assays above
